aSyn 5UTR act: Activators via SNCA 5'UTR binding, MLPCN; AID 1814, 2009; activity score, % (tested at 7.5 µM), hits read low; alpha-synuclein 5'UTR reporter, activators screen; 300,000 compounds, 7.1% hits; in the data active = activity score below about -60%
A number is an active result; 0 = inactive. The list is a sample of the results.

SMILES | aSyn 5UTR act
Cc1ccc(S(=O)(=O)Nc2nc3ccccc3nc2NCc2ccco2)cc1 | -180
Cc1cccc(C(=O)N2CCc3cc(-c4nc(NC(=O)CN5CCCC5)sc4C)ccc32)c1 | -71.2
CCN(CC)CCNC(=O)c1cc2c(=O)n(CC)c3ccccc3c2s1 | -125
Cc1ccc(Nc2nc(N)nc(CSc3ncccn3)n2)cc1 | -132.2
CCOc1cc(/C=C2\CN(C)C/C(=C\c3ccc(O)c(OCC)c3)C2=O)ccc1O | 0
O=C(N/N=C/c1cccc(F)c1)c1ccc(Cl)cc1 | -149.9
Cc1c(C)n(CCO)c2ncnc(Nc3ccc(F)cc3)c12 | -64.0
CN[C@H]1CCc2cc(OC)c(OC)c(OC)c2-c2ccc(OC)c(=O)cc21 | 0
CC(=O)c1ccc(NC(=O)c2noc3c2CCC3)cc1 | 0
CC(=O)Nc1ccc(N2N=C(C)C(N=Nc3ccccc3)C2=O)cc1 (stereo not given) | -98
O=C(CCc1ccccc1)Nc1ccc2c(c1)OCO2 | -123
CCc1ccc(/C=C/C(=O)c2cc(Br)ccc(=O)c2O)cc1 | 0
COc1ccc2nc(Cl)c(/C=N/Nc3ccccn3)cc2c1 | -88.2
COc1cc(/C=N/NC(=O)c2ccoc2C)cc(OC)c1OC | -80.7
Cc1nnc(N/N=C/c2cccc(OCc3ccc(Cl)c(Cl)c3)c2)n1N | -82.6
Cc1ccc(-n2nc3ccc(N)cc3n2)c(C)c1 | 0
Cc1ccc(OCC(=O)Nc2ccon2)c([N+](=O)[O-])c1 | -91.3
Cc1cccc(NC(=O)/C=C/c2ccc(Cl)cc2)n1 | -157.7
Cn1c(C(=O)NCc2ccccn2)cc2c(=O)n3ccccc3nc21 | -88.6
COc1cc(O)oc1C=Nc1ccc(Cl)cc1 | -64.5
COc1ccc(NC(=O)N2CCn3c2nc2ccccc23)cc1 | -64
Cc1cccc(NC(=S)NNC(=O)c2sccc2C)c1 | -134.2
Cc1nc2ccccc2c(=O)n1/N=C1\C(=O)N(C)c2ccccc21 | -83
CCn1c(NC(=S)Nc2ccccc2)nc2ccccc21 | -106
COc1ccc(-c2csc(Nc3ccc(S(N)(=O)=O)cc3)n2)cc1OC | 0
SMILES | aSyn 5UTR act
COc1ccccc1-n1cc2ccc([N+](=O)[O-])cc2n1 | -119
CC(=O)c1ccc(N/N=C(/C(N)=O)C2=NC(C)(C)Cc3ccccc32)cc1 | 0
O=C(Nc1ccccc1)C1=C[C@@H](c2ccccc2)C[C@@H](OCc2ccc(CO)cc2)O1 | -94
O=C(CSc1nnnn1Cc1ccccc1)c1ccccc1 | -67
Cc1cccc(NC(=O)c2cccs2)n1 | -116
O=C(CN1C(=O)C2C3C=CC(C3)C2C1=O)Nc1ccc2c(c1)OCCO2 (stereo not given) | -115.8
O=C(Cc1ccccc1)Nc1ccc2c(c1)CCC2 | -105
Cc1ccc(Cl)c(NC(=O)CCl)c1Cl | -87
S=C1NC2=C(CCCC2=C2SCCS2)C(c2ccccc2)N1 (stereo not given) | -324
Cc1nn(-c2cccc([N+](=O)[O-])c2)c(N)c1-c1ccccc1 | -83
COc1cccc([C@@H]2Oc3ccc(OC)cc3C(=O)[C@H]2OC(=O)NCc2ccc3c(c2)OCO3)c1 | -137
CC(=O)c1ccc(NC(=O)CN2CCCC2)cc1 | -63
Cc1ccc(-c2csc(NC(=S)NC(=O)c3cccs3)n2)cc1 | -77.3
COc1ccc(S(=O)(=O)Nc2cc3c(C(C)=O)c(C)oc3c3ccccc23)cc1 | 0
COc1cc(/C=N/N=C2/NC(=O)C(CC(=O)O)S2)ccc1OCc1ccc(Cl)cc1 (stereo not given) | -148.6
c1ccc(Oc2nc(-c3ccccn3)nc3ccccc23)cc1 | -63.7
Cc1cc(/C=C2/C(=O)N(C)C(=S)N2C)ccc1N1CCCC1 | -212
Nc1nccc(/C=C/c2c(F)cccc2Cl)n1 | -102.8
O=C(/C=C/c1ccccc1)NC(=S)NNC(=O)c1cnccn1 | 0
CS(=O)(=O)c1cnc2c(-c3ccc(F)cc3)cnn2c1N | -106
Cc1[nH]n(-c2ccccc2)c(=O)c1/C=C1/C=c2ccccc2=N1 | -68.7
COC(=O)c1c(NC(=O)c2nc3ccccc3s2)sc2c1CC(C)(C)NC2(C)C | 0
Cc1cccc(-n2ncc3c(NCc4cccnc4)ncnc32)c1 | -142.3
O=C(N/N=C/c1ccccc1Cl)c1cccc(F)c1 | -138.1
Cc1cccc(C(=O)NNC(=O)c2ccc(Cl)cc2)c1O | -141
SMILES | aSyn 5UTR act
O=C(Nc1cccc([N+](=O)[O-])c1)Nc1cccs1 | -110
CCC(C)Nc1nc(N)c([N+](=O)[O-])c(Nc2cc(OC)ccc2OC)n1 (stereo not given) | 0
O=C(CSc1cccs1)Nc1ccc(Cl)cc1 | -115.7
S=C(N/N=C/c1ccc(Cl)c(Cl)c1)Nc1ccccc1Cl | -81
CN(C)S(=O)(=O)Oc1cccc(C(=O)Nc2ccc(Cl)c(Cl)c2)c1 | -185
O/C(=C\c1nc2ccccc2nc1/C=C(\O)c1ccccc1)c1ccccc1 | -73
Cc1ccccc1OCC(=O)Nc1ccc2c(c1)OCCO2 | -179.9
O=C(COc1ccc(/C=N/NC(=O)c2ccccc2O)cc1)Nc1ccccc1 | -126.4
Cc1ccc(-c2nc3ccccc3s2)cc1S(=O)(=O)N1CCOCC1 | -66
O=C(Nc1ccccc1)c1ccc(COc2ccccc2)cc1 | -109
Fc1ccc(-c2nnc(-c3ccc(F)cc3)o2)cc1 | -185.4
O=C1N=C(N2CCCCC2)S/C1=C/C1=Cc2ccccc2OC1 | -103
Cn1c(-c2cccs2)nc2ccccc21 | -93
COc1ccc(-c2nnc(N(C)C(=O)C3CCOC3)s2)cc1 (stereo not given) | -66
Cn1nc(C(=O)Nc2ccc(S(=O)(=O)NCc3ccco3)cc2)c2ccccc2c1=O | -96
Cn1ncc(Cl)c1C(=O)Nc1ccc(Cl)cn1 | -114
C/C(=N\OC(=O)c1cccc(C)c1)c1sc(-c2ccccc2)nc1C | -147
CC(C)c1ccc(/C=C2\SC(=S)N(CCC(=O)NCCCn3ccnc3)C2=O)cc1 | 0
CCCc1ccc(-c2cc(C(=O)N/N=C/c3ccc([N+](=O)[O-])o3)c3ccccc3n2)cc1 | -74.7
O=C1NC(=O)/C(=C/c2ccc(-c3cccc([N+](=O)[O-])c3)o2)S1 | -125.6
Nc1nc(N)nc(-c2ccc(Cl)cc2)n1 | -112
COC(=O)Nc1nc(-c2ccccc2)c(C(=O)c2ccc(Cl)cc2)s1 | 0
CCC(=O)Nc1ccc(-c2csc(C)n2)cc1 | -80.5
Cc1ccc(NCCC(=O)c2cccc([N+](=O)[O-])c2)c(C)c1 | -201
O=C(O)c1ccc(N/N=C/C(Br)=C/c2ccccc2)cc1 | -242.4
SMILES | aSyn 5UTR act
CC1(C)CC(=O)C(N=Nc2ccc(-c3ccccc3)cc2)=C(O)C1 | -84
O=C(c1ccc(Br)cc1)C(CN1CCOCC1)c1ccccc1 (stereo not given) | -152
O=C(Nc1ccc(-c2cnco2)cc1)c1ccccc1 | -172
COc1ccc(-c2cc(C(=O)NCc3cccnc3)no2)cc1 | -117
COc1ccc(-c2nnc(SCCc3ccccc3)n2N)cc1 | -82
COC(=O)c1sccc1N/N=C/c1ccc(OC)c(OC)c1OC | -140
CCc1cc2c(=O)c(-c3nc(C)cs3)coc2cc1O | -145
O=C(Nc1cccc([N+](=O)[O-])c1)c1ccn[nH]1 | -106
O=C(Nc1cccc(Cl)c1)N1CCN(Cc2ccccc2)CC1 | -159
O=C(O)c1ccc(NC(=S)NC2CCCCC2)cc1 | -65
COCc1c(C(C)C)nc(C(C)C)c(/C=C/[C@@H](O)C[C@@H](O)CC(=O)O)c1-c1ccc(F)cc1 | 0
O=C(NN/C(=N/S(=O)(=O)c1ccc(Cl)cc1)c1ccccc1)c1cccc(Cl)c1 | -124
O=C(CSc1nnc2c(n1)[nH]c1ccccc12)Nc1ccc2c(c1)OCO2 | -79.8

Screening data from PubChem.
